Assay results reported in PMC7862700, “An all-to-all approach to the identification of sequence-specific readers for epigenetic DNA modifications on cytosine”.

Tests used:
Experiment in all cases: DAPPL (digital affinity profiling via proximity ligation, sequencing); 10 mM Tris-HCl pH 7.5, 50 mM NaCl, 1 mM DTT, 4% glycerol, room temperature, 30 min; GST-TFs on glutathione beads, 16-mer random dsDNA library, 0.1% formaldehyde crosslink after washing; high values mean tight binding
Details in all cases: protein: recombinant; tags: N-terminal GST; dsDNA, one strand shown
FLI1 = biological target: T1, FLI1 (Homo sapiens, UniProt Q01543 1-452)
T1 sequence: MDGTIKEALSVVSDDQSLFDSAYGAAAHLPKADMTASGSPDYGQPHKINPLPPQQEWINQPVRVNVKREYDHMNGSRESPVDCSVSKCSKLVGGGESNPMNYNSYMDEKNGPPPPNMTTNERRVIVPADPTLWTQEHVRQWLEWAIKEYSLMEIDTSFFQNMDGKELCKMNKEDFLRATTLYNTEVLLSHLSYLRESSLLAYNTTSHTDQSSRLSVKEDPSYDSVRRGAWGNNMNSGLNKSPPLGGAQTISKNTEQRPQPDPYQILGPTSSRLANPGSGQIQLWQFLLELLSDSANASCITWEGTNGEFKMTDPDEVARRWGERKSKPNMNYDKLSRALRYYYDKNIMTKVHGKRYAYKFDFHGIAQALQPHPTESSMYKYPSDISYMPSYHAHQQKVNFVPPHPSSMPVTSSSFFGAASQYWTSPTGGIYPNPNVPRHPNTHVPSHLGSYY
Summary of the method: (§1)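 Human transcription factors fused to GST were expressed in yeast, captured on glutathione beads, given DNA barcodes and pooled with a GST-only negative control. Pools were incubated with 200 nmole of a 16-mer random double-stranded DNA library in Tris/NaCl/DTT/glycerol buffer at room temperature for 30 min. They were then washed, crosslinked with 0.1% formaldehyde, proximity-ligated (BsaI/T4 ligase, 1 h, 37 °C), PCR-amplified and sequenced on an Illumina NextSeq500. Binding signal is each 6-mer's read frequency for a factor divided by its frequency for the GST control.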

ELK1 = biological target: T2, ELK1 (Homo sapiens, UniProt P19419 1-428)
T2 sequence: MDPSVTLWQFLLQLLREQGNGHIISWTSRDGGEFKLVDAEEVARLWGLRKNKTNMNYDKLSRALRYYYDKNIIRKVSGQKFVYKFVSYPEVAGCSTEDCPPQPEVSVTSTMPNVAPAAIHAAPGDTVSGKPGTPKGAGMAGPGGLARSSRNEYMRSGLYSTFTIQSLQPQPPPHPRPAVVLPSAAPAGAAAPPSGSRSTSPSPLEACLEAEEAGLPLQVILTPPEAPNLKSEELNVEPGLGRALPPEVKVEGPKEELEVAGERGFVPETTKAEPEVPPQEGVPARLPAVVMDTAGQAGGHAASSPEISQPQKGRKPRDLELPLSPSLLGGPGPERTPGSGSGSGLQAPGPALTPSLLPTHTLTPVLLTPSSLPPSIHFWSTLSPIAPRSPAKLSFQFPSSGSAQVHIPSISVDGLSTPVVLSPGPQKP
Summary of the method: as §1

GABPA = biological target: T3, GABPA (Homo sapiens, UniProt Q06546 1-454)
T3 sequence: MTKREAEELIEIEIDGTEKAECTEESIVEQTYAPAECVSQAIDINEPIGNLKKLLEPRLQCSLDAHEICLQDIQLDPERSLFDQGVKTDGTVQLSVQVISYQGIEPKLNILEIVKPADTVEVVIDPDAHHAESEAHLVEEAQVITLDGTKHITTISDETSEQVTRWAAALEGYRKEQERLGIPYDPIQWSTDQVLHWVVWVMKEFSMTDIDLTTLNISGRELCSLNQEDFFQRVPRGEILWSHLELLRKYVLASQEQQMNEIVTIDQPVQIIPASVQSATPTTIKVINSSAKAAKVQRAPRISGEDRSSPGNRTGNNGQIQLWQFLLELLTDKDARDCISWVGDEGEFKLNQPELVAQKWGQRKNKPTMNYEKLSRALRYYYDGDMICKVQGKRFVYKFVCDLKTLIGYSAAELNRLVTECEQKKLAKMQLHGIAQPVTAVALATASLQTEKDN
Summary of the method: as §1

ERG = biological target: T4, ERG (Homo sapiens, UniProt P11308 1-479)
T4 sequence: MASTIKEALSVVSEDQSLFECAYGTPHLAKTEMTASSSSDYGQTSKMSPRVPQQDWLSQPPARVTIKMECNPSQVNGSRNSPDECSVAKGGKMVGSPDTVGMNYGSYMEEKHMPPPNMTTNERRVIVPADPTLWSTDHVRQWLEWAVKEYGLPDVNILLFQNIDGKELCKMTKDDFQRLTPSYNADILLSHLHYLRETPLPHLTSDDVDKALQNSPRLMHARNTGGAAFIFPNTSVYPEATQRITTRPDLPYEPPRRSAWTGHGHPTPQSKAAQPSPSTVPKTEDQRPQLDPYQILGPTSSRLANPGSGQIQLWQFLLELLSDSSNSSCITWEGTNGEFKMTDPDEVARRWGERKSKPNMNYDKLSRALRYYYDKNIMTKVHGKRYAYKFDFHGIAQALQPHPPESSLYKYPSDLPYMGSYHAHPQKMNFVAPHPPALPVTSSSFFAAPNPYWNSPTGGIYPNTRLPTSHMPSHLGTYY
Summary of the method: as §1

ELF1 = ELF1 (Homo sapiens, UniProt P32519 1-619)
Chain of ELF1 (P32519 whole entry): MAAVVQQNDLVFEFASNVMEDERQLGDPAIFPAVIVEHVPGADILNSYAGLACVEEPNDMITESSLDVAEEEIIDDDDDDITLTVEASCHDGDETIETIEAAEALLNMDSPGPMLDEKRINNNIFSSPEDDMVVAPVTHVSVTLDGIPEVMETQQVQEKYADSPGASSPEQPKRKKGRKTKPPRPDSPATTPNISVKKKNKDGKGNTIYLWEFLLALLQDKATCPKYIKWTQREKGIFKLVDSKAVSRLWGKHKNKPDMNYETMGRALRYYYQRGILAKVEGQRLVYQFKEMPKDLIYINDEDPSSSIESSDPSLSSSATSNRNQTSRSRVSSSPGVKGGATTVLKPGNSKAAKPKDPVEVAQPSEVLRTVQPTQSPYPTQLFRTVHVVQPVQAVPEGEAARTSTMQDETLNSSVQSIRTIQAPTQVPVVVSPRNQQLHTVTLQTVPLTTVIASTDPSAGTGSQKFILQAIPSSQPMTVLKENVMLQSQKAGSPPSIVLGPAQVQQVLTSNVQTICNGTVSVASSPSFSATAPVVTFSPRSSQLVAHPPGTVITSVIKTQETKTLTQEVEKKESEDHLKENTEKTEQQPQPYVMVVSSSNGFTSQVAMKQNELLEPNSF
Summary of the method: as §1

EHF = biological target: T5, EHF (Homo sapiens, UniProt Q9NZC4 1-300)
T5 sequence: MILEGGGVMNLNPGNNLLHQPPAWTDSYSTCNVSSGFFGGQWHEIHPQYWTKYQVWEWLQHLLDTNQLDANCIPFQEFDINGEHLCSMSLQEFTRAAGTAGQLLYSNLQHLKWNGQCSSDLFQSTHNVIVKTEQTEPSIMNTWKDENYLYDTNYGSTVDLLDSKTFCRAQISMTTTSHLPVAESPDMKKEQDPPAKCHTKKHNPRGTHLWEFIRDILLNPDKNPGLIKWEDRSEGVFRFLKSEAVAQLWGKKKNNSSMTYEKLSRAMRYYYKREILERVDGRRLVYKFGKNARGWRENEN
Summary of the method: as §1

SPI1 = SPI1 (Homo sapiens, UniProt P17947 1-270)
Summary of the method: as §1

SPIB = SPIB (Homo sapiens, UniProt Q01892 1-262)
Chain of SPIB (Q01892 whole entry): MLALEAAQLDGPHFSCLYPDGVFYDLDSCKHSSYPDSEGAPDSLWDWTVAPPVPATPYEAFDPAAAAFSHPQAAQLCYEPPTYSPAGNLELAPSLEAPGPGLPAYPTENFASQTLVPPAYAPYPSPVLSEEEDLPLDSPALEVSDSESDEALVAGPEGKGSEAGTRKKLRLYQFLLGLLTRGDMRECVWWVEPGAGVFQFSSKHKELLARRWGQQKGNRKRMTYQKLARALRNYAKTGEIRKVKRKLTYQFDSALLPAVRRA
Summary of the method: as §1

ELK3 = biological target: T6, ELK3 (Homo sapiens, UniProt P41970 1-407)
T6 sequence: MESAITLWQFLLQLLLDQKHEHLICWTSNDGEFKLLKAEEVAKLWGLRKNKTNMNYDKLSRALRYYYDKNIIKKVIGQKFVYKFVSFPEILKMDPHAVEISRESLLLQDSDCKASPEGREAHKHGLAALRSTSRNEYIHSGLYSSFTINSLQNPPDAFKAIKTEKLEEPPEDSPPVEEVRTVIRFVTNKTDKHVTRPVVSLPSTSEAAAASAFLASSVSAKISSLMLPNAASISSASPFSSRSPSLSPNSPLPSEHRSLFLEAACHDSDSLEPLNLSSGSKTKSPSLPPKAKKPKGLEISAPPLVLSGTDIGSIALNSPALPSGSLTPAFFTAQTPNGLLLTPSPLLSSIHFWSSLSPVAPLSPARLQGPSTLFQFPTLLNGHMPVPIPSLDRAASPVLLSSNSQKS
Summary of the method: as §1

TGGATG
binding signal (FLI1): 1.33 fold enrichment (6-mer frequency, TF over GST control) | binding signal (ELK1): 1.37 fold enrichment (6-mer frequency, TF over GST control) | binding signal (GABPA): 1.47 fold enrichment (6-mer frequency, TF over GST control) | binding signal (ERG): 1.32 fold enrichment (6-mer frequency, TF over GST control) | binding signal (ELF1): 1.48 fold enrichment (6-mer frequency, TF over GST control) | binding signal (EHF): 1.5 fold enrichment (6-mer frequency, TF over GST control) | binding signal (SPI1): 1.37 fold enrichment (6-mer frequency, TF over GST control) | binding signal (SPIB): 1.64 fold enrichment (6-mer frequency, TF over GST control) | binding signal (ELK3): 1.49 fold enrichment (6-mer frequency, TF over GST control)
